Experimental findings from PubChem BioAssay (EPA / NIEHS) are described below.

Inconclusive results are not listed. Active and inactive are the calls of the source. The calls were made as follows, unless noted: active = hit-call score of the fitted dose curve at least 0.9, where 1 is the maximum; inactive = score below 0.9.

Assay [1] in a line: CCTE_Shafer_MEA_dev_firing_rate_mean: CCTE's Neural Network Formation Assay for Mean Firing Rate, Shafer Lab (AID 2284031). The essentials:
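Primary rat cortical neurons on 48-well MEA plates, exposed from plating day 0 with dosing renewed on DIV 5 and 9. Mean well firing rate over active electrodes, recorded days 5, 7, 9, 12, summarised as trapezoidal AUC.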

A short description of assay [2]: CCTE_Shafer_MEA_dev_per_burst_spike_percent: CCTE's Neural Network Formation Assay for Percent of Spikes in a Burst, Shafer Lab (AID 2284032).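 Also: fitted as a decrease in burst spike percentage below DMSO baseline.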 A digest of the protocol:
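Rat primary cortical neurons on 16-electrode MEA wells, dosed from plating day 0 for 12 days with renewal on DIV 5 and 9; spikes-in-bursts percentage averaged over bursting electrodes, collapsed as AUC across days 5, 7, 9, 12; loss direction versus DMSO.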

The nature of assay [3]: CCTE_Shafer_MEA_dev_active_electrodes_number: CCTE's Neural Network Formation Assay for Number of Active Electrodes, Shafer Lab (AID 2284040; active = hit-call score of the fitted dose curve at least 0.9, where 1 is the maximum;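 also: potency for loss of active electrodes versus DMSO so lower counts are hits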). The essentials: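 Primary rat cortical neurons on 16-electrode MEA wells, exposed from day 0 through day 12 with compound renewed at DIV 5 and 9 feeds. Active electrodes (mean firing ≥5 spikes/min) counted at DIV 5, 7, 9, 12; trapezoidal AUC across days, loss-of-signal versus DMSO.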

Assay [4] in a line: CCTE_Shafer_MEA_dev_bursting_electrodes_number: CCTE's Neural Network Formation Assay for Number of Bursting Electrodes, Shafer Lab (AID 2284043; active = hit-call score of the fitted dose curve at least 0.9, where 1 is the maximum;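 also: potency is for loss of bursting electrodes relative to DMSO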). The essentials: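 Read-out is the per-well number of electrodes bursting at least once every 2 minutes, recorded on days 5, 7, 9 and 12 and collapsed by trapezoidal area under the curve. Cultures were primary rat cortical neurons on MEA plates, treated continuously from plating.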

The nature of assay [5]: CCTE_Shafer_MEA_dev_per_burst_interspike_interval: CCTE's Neural Network Formation Assay for Burst Interspike Interval, Shafer Lab (AID 2284044).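 Also: mean spike spacing inside bursts as AUC over recordings on days 5 7 9 12.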 A digest of the protocol: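 Spontaneous activity of maturing rat cortical networks is recorded on DIV 5, 7, 9 and 12 under chronic compound exposure beginning at plating. Endpoint: burst interspike interval well-mean, collapsed into trapezoidal AUC and fitted in the negative direction relative to DMSO.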

Assay [6] is described as follows: CCTE_Shafer_MEA_dev_burst_duration_mean: CCTE's Neural Network Formation Assay for Mean Burst Duration, Shafer Lab (AID 2284045). The essentials: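 Read-out: average first-to-last-spike interval within single-electrode bursts, averaged over bursting electrodes per well, then summarised as area under the curve across days 5, 7, 9 and 12. Developing rat cortical networks were exposed from day 0.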

Assay [7] is described as follows: CCTE_Shafer_MEA_dev_interburst_interval_mean: CCTE's Neural Network Formation Assay for Mean Interburst Interval, Shafer Lab (AID 2284046).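 Also: well-mean interburst interval of bursting electrodes as AUC over four recording days; curve fitted for decrease in interburst interval relative to DMSO.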 The essentials:
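Primary rat cortical neurons on PEI-coated 48-well MEA plates (laminin added with cells at plating) (16 electrodes/well), exposed from plating day 0 with renewal at DIV 5 and 9. Mean inter-burst interval averaged over bursting electrodes, AUC across days 5, 7, 9, 12; DMSO baseline.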

Assay [8] is described as follows: CCTE_Shafer_MEA_dev_network_spike_number: CCTE's Neural Network Formation Assay for Number of Network Spikes, Shafer Lab (AID 2284048).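 Also: synchronized bursts across electrodes counted on days 5 7 9 12 and integrated as AUC.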 The essentials: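 Developing networks of primary rat cortical neurons are treated over 12 days starting at plating, with media and compound fully replaced on DIV 5 and 9. Network spike counts from four recording days are integrated as trapezoidal AUC.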

A short description of assay [9]: CCTE_Shafer_MEA_dev_network_spike_peak: CCTE's Neural Network Formation Assay for Mean Number of Electrodes in Network Spike, Shafer Lab (AID 2284049).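 Also: fitted for loss of signal meaning fewer electrodes in network spikes than DMSO.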 The essentials: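 Rat cortical primary culture, 1.5 x 10^5 cells/well, 48-well MEA (16 electrodes/well). Dosing day 0 through DIV 12, full media/compound exchange DIV 5, 9. AxIS adaptive spike detection; AUC over days 5/7/9/12; loss-of-signal vs DMSO.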

The nature of assay [10]: CCTE_Shafer_MEA_dev_spike_duration_mean: CCTE's Neural Network Formation Assay for Mean Spike Duration, Shafer Lab (AID 2284051).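 Also: potency for a decrease in mean network spike duration versus DMSO.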 A digest of the protocol: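 Spontaneous activity was recorded on days 5, 7, 9 and 12 from rat cortical cultures grown on microelectrode arrays and dosed continuously from day 0, with media and compound renewed after the DIV 5 and 9 recordings. Network-spike duration was collapsed by area under the curve.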

The nature of assay [11]: CCTE_Shafer_MEA_dev_per_network_spike_spike_number_mean: CCTE's Neural Network Formation Assay for Mean Number of Spikes in a Network Spike, Shafer Lab (AID 2284053).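 Also: fitted as decrease in spikes per network spike relative to DMSO.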 The essentials:
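Mean spike count within each network spike, taken in a 0.05 s window at its peak, was recorded on days 5, 7, 9 and 12 and integrated as trapezoidal area under the curve. Rat cortical cultures on MEA plates received continuous compound from day 0, refreshed at medium changes on DIV 5 and 9.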

Assay [12] in a line: CCTE_Shafer_MEA_dev_per_network_spike_spike_percent: CCTE's Neural Network Formation Assay for Percent of Spikes in a Network Spike, Shafer Lab (AID 2284054). The essentials:
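Rat primary cortical cultures, 1.5 x 10^5 cells/well on MEA. Continuous compound exposure d0–12, medium/compound renewed DIV 5, 9. Network-spike spike % (0.05 s peak window), AUC over 4 recordings, DMSO baseline.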

Assay [13] in a line: CCTE_Shafer_MEA_dev_LDH: CCTE's Lactate Dehydrogenase Assay for Cytotoxicity in the Neural Network Formation Assay, Shafer Lab (AID 2284068; active = hit-call score of the fitted dose curve at least 0.9, where 1 is the maximum;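 also: exposure for twelve days from plating with re-dosing on DIV 5 and 9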). A digest of the protocol:
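Primary rat cortical neurons were cultured on PEI-coated MEA plates and exposed from plating through day 12, with compound renewed at medium changes on DIV 5 and 9. LDH activity was read spectrophotometrically; loss of signal versus DMSO indicates reduced viability.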

Assay [14] is described as follows: CCTE_Shafer_MEA_dev_AB: CCTE's Alamar Blue Assay for Cytotoxicity in the Neural Network Formation Assay, Shafer Lab (AID 2284083; active = hit-call score of the fitted dose curve at least 0.9, where 1 is the maximum;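 also: resazurin reduction fluorescence as viability of cultured neurons; twelve days of exposure from plating with re-dosing on DIV 5 and 9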). A digest of the protocol:
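Resazurin fluorescence, relative to DMSO, gauges viability after twelve days of exposure that began at plating of rat cortical neurons (1.5 x 10^5 cells/well, 48-well MEA); treatment renewed with full medium exchange on DIV 5 and 9.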

Assay [15] can be described thus: CCTE_Shafer_MEA_dev_mutual_information_norm: CCTE's Neural Network Formation Assay for Mutual Information Normalization, Shafer Lab (AID 2284091).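 Also: mutual information between electrodes summarised as area under curve across four recording days; potency is for a decrease in mutual information relative to DMSO.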 A digest of the protocol:
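Developing rat cortical networks on 16-electrode MEA wells are treated throughout formation (DIV 0–12). Shared electrode information is recorded four times, converted to area-under-curve, and fitted for decreases against DMSO vehicle.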

The nature of assay [16]: CCTE_Shafer_MEA_dev_correlation_coefficient_mean: CCTE's Neural Network Formation Assay for Mean Correlation Coefficient, Shafer Lab (AID 2284093).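 Also: well mean pairwise spike train correlation integrated as AUC over recording days 5 to 12; potency fitted for loss of correlation relative to DMSO vehicle wells.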 The essentials:
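Primary rat cortical neurons on PEI-coated 48-well MEA plates (16 electrodes/well) were exposed from plating day 0 through DIV12, with compound renewed at DIV5 and 9. Pairwise spike correlations were averaged per well; trapezoidal AUC across DIV5, 7, 9, 12.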

The nature of assay [17]: CCTE_Mundy_HCI_Cortical_Synap_Neur_Matur_NeuriteSpotCountPerNeuriteLength: CCTE's Synaptogenesis and Neurite Maturation Assay in rat cortical cells for Neurite Spot Count per Neurite Length, Mundy Lab (AID 2284210). The essentials: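 Primary rat cortical neurons, compound exposure DIV 7–12, 288.33 h endpoint. Hoechst, anti-MAP2 and anti-synaptophysin labelling; neurite-associated puncta per neurite length scored by automated imaging relative to DMSO controls.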

Assay [18] can be described thus: CCTE_Mundy_HCI_Cortical_Synap_Neur_Matur_BPCount: CCTE's Synaptogenesis and Neurite Maturation Assay in rat cortical cells for Branch Point Count, Mundy Lab (AID 2284211). The essentials:
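Rat primary cortical cultures, AraC added DIV 5; chemicals dosed DIV 7 through DIV 12. Fixed cells stained for MAP2, synaptophysin and Hoechst; neurite branch points counted by automated high-content imaging, fitted relative to DMSO.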

The nature of assay [19]: CCTE_Mundy_HCI_Cortical_Synap_Neur_Matur_NeuriteLength: CCTE's Synaptogenesis and Neurite Maturation Assay in rat cortical cells for Neurite Length, Mundy Lab (AID 2284214). A digest of the protocol:
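Rat primary cortical cultures, AraC added DIV 5, dosed DIV 7 through DIV 12 […]. Fixed, MAP2/synaptophysin immunostained with Hoechst; neurite length by high-content imaging, fitted in positive direction versus DMSO.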

The nature of assay [20]: CCTE_Mundy_HCI_Cortical_Synap_Neur_Matur_NeuriteSpotCountPerNeuron: CCTE's Synaptogenesis and Neurite Maturation Assay in rat cortical cells for Neurite Spot Count per Neuron Count, Mundy Lab (AID 2284215). The essentials:
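Developing rat cortical neurons, with glia suppressed by AraC, are exposed to chemicals from DIV 7 to DIV 12. Automated fluorescence imaging of MAP2-labelled neurites and synaptophysin puncta yields a count per neuron, normalised against DMSO wells.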

Assay [21] in a line: CCTE_Mundy_HCI_Cortical_Synap_Neur_Matur_SynapseCount: CCTE's Synaptogenesis and Neurite Maturation Assay in rat cortical cells for Synapse Count, Mundy Lab (AID 2284218). A digest of the protocol:
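Rat primary cortical cultures, AraC at DIV 5, chemical dosing DIV 7 to DIV 12 (288.33 h). Fixed cells stained for MAP2, synaptophysin and Hoechst; synapses per neuron counted by high-content imaging, loss of signal versus DMSO.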

Assay [22] can be described thus: CCTE_Mundy_HCI_Cortical_Synap_Neur_Matur_CellBodySpotCount: CCTE's Synaptogenesis and Neurite Maturation Assay in rat cortical cells for Cell Body Spot Count, Mundy Lab (AID 2284223). The essentials:
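Chemicals were applied to AraC-treated rat primary cortical cells at DIV 7 and measured at DIV 12. Fixed cells were labelled for MAP2, synaptophysin and nuclei, and high-content imaging gave cell body synaptophysin spot counts per neuron relative to DMSO.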

Assay [23] can be described thus: CCTE_Mundy_HCI_Cortical_Synap_Neur_Matur_NeuronCount: CCTE's Synaptogenesis and Neurite Maturation Assay in rat cortical cells for Neuron Count, Mundy Lab (AID 2284242; active = hit-call score of the fitted dose curve at least 0.9, where 1 is the maximum;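 also: hits reduce neuron count versus DMSO baseline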). A digest of the protocol: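 Rat primary cortical cells, AraC added at DIV 5, dosed with media change from DIV 7 to DIV 12. Fixed, Hoechst-stained and immunolabelled for MAP2 and synaptophysin; neuron number counted by high-content imaging, loss fitted versus DMSO.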

For `[O]=[V]([OH])([OH])[OH]`, the result in assay [1], in [5], in [6], in assay [7] and in assay [8] was inactive. Further, the AC50 in assay [2] is 15 µM (active); in assay [3], 15 µM (active); in [4], 9.39 µM (active); in [9], 10.7 µM (active); in [10], 15 µM (active); in [11] it was 13.9 µM (active). Moreover, the AC50 is 15 µM (active) in assay [12]; 24.3 µM (active) in assay [13]; 28 µM (active) in assay [14]; 4.55 µM (active) in assay [15]; 13.6 µM (active) in [16]; 40.2 µM (active) in assay [17]. The AC50 was 12.2 µM (active) in assay [18]; 27 µM (active) in assay [19]; 11.6 µM (active) in assay [20]; 15.4 µM (active) in assay [21]; 44.3 µM (active) in [22]; 19.6 µM (active) in assay [23].
